# Results reported in PubChem BioAssay (NCI).
# Compounds without any hit were thinned out: in the full panel of roughly 79,000, 15% have a hit. A number with no mark means an inactive call. The source made the active and inactive calls. No stated cut-off is given here; in the data, active means growth inhibition above about 70%; inactive means the rest.
# Tests used:
# [1] = NCI Yeast Anticancer Drug Screen. Data for the rad52 strain (AID 147);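 further: 0% = growth of vehicle-treated control cultures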; conditions: S. cerevisiae rad52 mutant growth inhibition, stronger effect = higher value
# Procedure, shortened: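 The repair-mutant yeast strain was incubated with compounds, then growth was read and inhibition derived relative to vehicle.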
# [2] = NCI Yeast Anticancer Drug Screen. Data for the wt1 strain (AID 149);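 further: 0% = growth of vehicle-treated wt1 cultures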; conditions: S. cerevisiae wt1 strain (SPY 50644) growth inhibition, stronger effect = higher value
# Procedure, shortened: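 Each compound is tested on wt1 yeast and the loss of growth versus vehicle gives the inhibition value.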
# [3] = NCI Yeast Anticancer Drug Screen. Data for the rad50EPP+ strain (AID 151);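 further: 0% = growth of vehicle-treated control cultures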; conditions: S. cerevisiae rad50 mutant strain, stronger effect = higher value
# Procedure, shortened: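 Vehicle-normalised growth inhibition; rad50EPP+ yeast strain, altered in DNA damage repair, compound-treated.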
# [4] = NCI Yeast Anticancer Drug Screen. Data for the mgt1 strain (AID 153); conditions: S. cerevisiae mgt1 mutant growth inhibition, stronger effect = higher value
# Procedure, shortened: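 Vehicle-normalized growth inhibition is determined in mgt1 yeast, a strain selected for a defined alteration in DNA repair or cell cycle control.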
# [5] = NCI Yeast Anticancer Drug Screen. Data for the rad50 strain (AID 155);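 further: 0% = growth of vehicle-only cultures of the same strain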; conditions: S. cerevisiae rad50 strain growth inhibition, stronger effect = higher value
# Procedure, shortened: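 Vehicle-treated cultures provide the reference for the growth inhibition reported for compound-exposed, repair-deficient yeast.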
# [6] = NCI Yeast Anticancer Drug Screen. Data for the mec2-1 strain (AID 157); conditions: S. cerevisiae mec2-1 strain, stronger effect = higher value
# Procedure, shortened: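 Mutant yeast (mec2-1) grown with compound; growth inhibition relative to vehicle control reported.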
# [7] = NCI Yeast Anticancer Drug Screen. Data for the rad14 strain (AID 159);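 further: 0% = growth of vehicle-treated control cultures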; conditions: S. cerevisiae rad14 strain growth inhibition, stronger effect = higher value
# Procedure, shortened: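 Inhibition of growth is reported for a repair-deficient yeast mutant following compound treatment, calculated relative to cultures that received vehicle.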
# [8] = NCI Yeast Anticancer Drug Screen. Data for the sgs1 mgt1 strain (AID 161);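 further: 0% = growth of cultures given vehicle only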; conditions: S. cerevisiae sgs1 mgt1 strain, stronger effect = higher value
# Procedure, shortened: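 Compounds are added to genetically altered yeast, and growth is compared with cultures given vehicle alone to give percent inhibition.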
# [9] = NCI Yeast Anticancer Drug Screen. Data for the CLN2oe strain (AID 163);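 further: 0% = growth of vehicle-only control cultures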; conditions: S. cerevisiae CLN2oe strain, stronger effect = higher value
# Procedure, shortened: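 Compounds are applied to yeast harbouring a defined cell-cycle control change; reduced growth compared with vehicle-treated controls gives the value.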
# [10] = NCI Yeast Anticancer Drug Screen. Data for the cln2 rad14 strain (AID 165);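 further: 0% = growth equal to vehicle treated cultures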; conditions: S. cerevisiae cln2 rad14 strain, stronger effect = higher value
# Procedure, shortened: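 Readout is yeast growth inhibition versus vehicle-treated controls, using a strain with cln2 and rad14 alterations exposed to compound.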
# [11] = NCI Yeast Anticancer Drug Screen. Data for the bub3 strain (AID 167); conditions: S. cerevisiae bub3 mutant strain, stronger effect = higher value
# Procedure, shortened: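 Mutant yeast screening strain plus compound; vehicle-treated cultures serve as the 0% inhibition reference.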
# [12] = NCI Yeast Anticancer Drug Screen. Data for the wt2 strain (AID 169); conditions: S. cerevisiae wt2 strain growth inhibition, stronger effect = higher value
# Procedure, shortened: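 Against vehicle-treated controls, the growth of yeast exposed to each compound was compared, and the inhibition was recorded.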
# [13] = NCI Yeast Anticancer Drug Screen. Data for the mlh1 strain (AID 171);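 further: 0% = growth of vehicle-treated control cultures of the same strain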; conditions: S. cerevisiae mlh1 strain growth inhibition, stronger effect = higher value
# Procedure, shortened: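 Measured: yeast growth. Reference: vehicle-treated controls. Organism: strain with a defined alteration affecting DNA damage repair or cell cycle control, treated with compound.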
# [14] = NCI Yeast Anticancer Drug Screen. Data for the sgs1 strain (AID 173);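 further: 0% = growth of vehicle-only control cultures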; conditions: S. cerevisiae sgs1 mutant, stronger effect = higher value
# Procedure, shortened: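 Each compound was added to cultures of the altered yeast strain. Growth was recorded, and inhibition was derived by comparison with vehicle controls.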
# [15] = NCI Yeast Anticancer Drug Screen. Data for the mlh1 rad18 strain (AID 175); conditions: S. cerevisiae mlh1 rad18 strain growth inhibition, stronger effect = higher value
# Procedure, shortened: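 Genetically defined yeast (DNA repair-deficient) exposed to compounds; growth inhibition determined relative to vehicle.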
# [16] = NCI Yeast Anticancer Drug Screen. Data for the rad18 strain (AID 177); conditions: S. cerevisiae rad18 mutant growth inhibition, stronger effect = higher value
# Procedure, shortened: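 Vehicle-treated cultures served as the baseline for scoring compound-induced growth inhibition in DNA-repair-mutant yeast.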
# [17] = at 5.0 µM (retest, dose inferred, filed as 0.5)
# [18] = at 50.0 µM (retest, dose inferred, filed as 5.0)
compound,measurement,setting,value
CCOC1Oc2ccccc2-c2nc(N)ncc21 (stereo unspecified),growth inhibition,[1]; at 1.2 µM,7%
same,growth inhibition,[1]; at 3.7 µM,6%
same,growth inhibition,[1]; at 11.0 µM,3%
same,growth inhibition,[1]; at 33.0 µM,3%
same,growth inhibition,[1]; at 100.0 µM,-5%
same,growth inhibition,[2]; at 1.2 µM,-4%
same,growth inhibition,[2]; at 3.7 µM,-1%
same,growth inhibition,[2]; at 11.0 µM,1%
same,growth inhibition,[2]; at 33.0 µM,-1%
same,growth inhibition,[2]; at 100.0 µM,-14%
same,growth inhibition,[3]; at 1.2 µM,0%
same,growth inhibition,[3]; at 3.7 µM,-1%
same,growth inhibition,[3]; at 11.0 µM,-5%
same,growth inhibition,[3]; at 33.0 µM,-3%
same,growth inhibition,[3]; at 100.0 µM,-12%
same,growth inhibition,[4]; at 1.2 µM,-2%
same,growth inhibition,[4]; at 3.7 µM,10%
same,growth inhibition,[4]; at 11.0 µM,4%
same,growth inhibition,[4]; at 33.0 µM,9%
same,growth inhibition,[4]; at 100.0 µM,6%
same,growth inhibition,[5]; at 1.2 µM,-2%
same,growth inhibition,[5]; at 3.7 µM,-13%
same,growth inhibition,[5]; [17],17%
same,growth inhibition,[5]; at 11.0 µM,-5%
same,growth inhibition,[5]; at 33.0 µM,0%
same,growth inhibition,[5]; [18],75% (active)
same,growth inhibition,[5]; at 50.0 µM,88.3% (active)
same,growth inhibition,[5]; at 100.0 µM,-33%
same,growth inhibition,[6]; at 1.2 µM,13%
same,growth inhibition,[6]; at 3.7 µM,6%
same,growth inhibition,[6]; [17],3%
same,growth inhibition,[6]; at 11.0 µM,-2%
same,growth inhibition,[6]; at 33.0 µM,-8%
same,growth inhibition,[6]; [18],39%
same,growth inhibition,[6]; at 50.0 µM,85.4% (active)
same,growth inhibition,[6]; at 100.0 µM,-15%
same,growth inhibition,[7]; at 1.2 µM,-3%
same,growth inhibition,[7]; at 3.7 µM,-5%
same,growth inhibition,[7]; at 11.0 µM,-4%
same,growth inhibition,[7]; at 33.0 µM,-1%
same,growth inhibition,[7]; at 100.0 µM,-4%
same,growth inhibition,[8]; [17],10%
same,growth inhibition,[8]; [18],85% (active)
same,growth inhibition,[8]; at 50.0 µM,-4.55%
same,growth inhibition,[9]; at 1.2 µM,7%
same,growth inhibition,[9]; at 3.7 µM,4%
same,growth inhibition,[9]; at 11.0 µM,-14%
same,growth inhibition,[9]; at 33.0 µM,-27%
same,growth inhibition,[9]; at 100.0 µM,1%
same,growth inhibition,[10]; [17],22%
same,growth inhibition,[10]; [18],37%
same,growth inhibition,[10]; at 50.0 µM,-20.9%
same,growth inhibition,[11]; at 1.2 µM,4%
same,growth inhibition,[11]; at 3.7 µM,-7%
same,growth inhibition,[11]; [17],2%
same,growth inhibition,[11]; at 11.0 µM,-12%
same,growth inhibition,[11]; at 33.0 µM,-5%
same,growth inhibition,[11]; [18],23%
same,growth inhibition,[11]; at 50.0 µM,-16.8%
same,growth inhibition,[11]; at 100.0 µM,-9%
same,growth inhibition,[12]; at 1.2 µM,-3%
same,growth inhibition,[12]; at 3.7 µM,-7%
same,growth inhibition,[12]; at 11.0 µM,-7%
same,growth inhibition,[12]; at 33.0 µM,-2%
same,growth inhibition,[12]; at 100.0 µM,-10%
same,growth inhibition,[13]; at 1.2 µM,11%
same,growth inhibition,[13]; at 3.7 µM,16%
same,growth inhibition,[13]; at 11.0 µM,1%
same,growth inhibition,[13]; at 33.0 µM,4%
same,growth inhibition,[13]; at 100.0 µM,-1%
same,growth inhibition,[14]; at 1.2 µM,3%
same,growth inhibition,[14]; at 3.7 µM,11%
same,growth inhibition,[14]; at 11.0 µM,5%
same,growth inhibition,[14]; at 33.0 µM,-9%
same,growth inhibition,[14]; at 100.0 µM,-9%
same,growth inhibition,[15]; [17],12%
same,growth inhibition,[15]; [18],76% (active)
same,growth inhibition,[15]; at 50.0 µM,-21.9%
same,growth inhibition,[16]; at 1.2 µM,4%
same,growth inhibition,[16]; at 3.7 µM,7%
same,growth inhibition,[16]; at 11.0 µM,-1%
same,growth inhibition,[16]; at 33.0 µM,3%
same,growth inhibition,[16]; at 100.0 µM,-2%
N/C(=N/N=C/c1cc(Br)cc(Br)c1O)NO,growth inhibition,[1]; at 1.2 µM,-37%
same,growth inhibition,[1]; at 3.7 µM,-26%
same,growth inhibition,[1]; at 11.0 µM,17%
same,growth inhibition,[1]; at 33.0 µM,90% (active)
same,growth inhibition,[1]; at 100.0 µM,97% (active)
same,growth inhibition,[2]; at 1.2 µM,-94%
same,growth inhibition,[2]; at 3.7 µM,-40%
same,growth inhibition,[2]; at 11.0 µM,-13%
same,growth inhibition,[2]; at 33.0 µM,90% (active)
same,growth inhibition,[2]; at 100.0 µM,98% (active)
same,growth inhibition,[3]; at 1.2 µM,-27%
same,growth inhibition,[3]; at 3.7 µM,-24%
same,growth inhibition,[3]; at 11.0 µM,-6%
same,growth inhibition,[3]; at 33.0 µM,28%
same,growth inhibition,[3]; at 100.0 µM,73% (active)
same,growth inhibition,[4]; at 1.2 µM,-36%
same,growth inhibition,[4]; at 3.7 µM,-27%
same,growth inhibition,[4]; at 11.0 µM,66%
same,growth inhibition,[4]; at 33.0 µM,95% (active)
same,growth inhibition,[4]; at 100.0 µM,98% (active)
same,growth inhibition,[5]; at 1.2 µM,-39%
same,growth inhibition,[5]; at 3.7 µM,-34%
same,growth inhibition,[5]; [17],-1%
same,growth inhibition,[5]; at 11.0 µM,6%
same,growth inhibition,[5]; at 33.0 µM,90% (active)
same,growth inhibition,[5]; [18],99% (active)
same,growth inhibition,[5]; at 50.0 µM,96.1% (active)
same,growth inhibition,[5]; at 100.0 µM,97% (active)
same,growth inhibition,[6]; at 1.2 µM,-89%
same,growth inhibition,[6]; at 3.7 µM,-62%
same,growth inhibition,[6]; [17],13%
same,growth inhibition,[6]; at 11.0 µM,-6%
same,growth inhibition,[6]; at 33.0 µM,87% (active)
same,growth inhibition,[6]; [18],99% (active)
same,growth inhibition,[6]; at 50.0 µM,85.8% (active)
same,growth inhibition,[6]; at 100.0 µM,96% (active)
same,growth inhibition,[7]; at 1.2 µM,-19%
same,growth inhibition,[7]; at 3.7 µM,-1%
same,growth inhibition,[7]; at 11.0 µM,82% (active)
same,growth inhibition,[7]; at 33.0 µM,97% (active)
same,growth inhibition,[7]; at 100.0 µM,98% (active)
same,growth inhibition,[8]; [17],10%
same,growth inhibition,[8]; [18],99% (active)
same,growth inhibition,[8]; at 50.0 µM,97.8% (active)
same,growth inhibition,[9]; at 1.2 µM,-6%
same,growth inhibition,[9]; at 3.7 µM,-11%
same,growth inhibition,[9]; at 11.0 µM,25%
same,growth inhibition,[9]; at 33.0 µM,95% (active)
same,growth inhibition,[9]; at 100.0 µM,98% (active)
same,growth inhibition,[10]; [17],7%
same,growth inhibition,[10]; [18],99% (active)
same,growth inhibition,[10]; at 50.0 µM,92.3% (active)
same,growth inhibition,[11]; at 1.2 µM,-40%
same,growth inhibition,[11]; at 3.7 µM,-60%
same,growth inhibition,[11]; [17],-5%
same,growth inhibition,[11]; at 11.0 µM,44%
same,growth inhibition,[11]; at 33.0 µM,93% (active)
same,growth inhibition,[11]; [18],99% (active)
same,growth inhibition,[11]; at 50.0 µM,87% (active)
same,growth inhibition,[11]; at 100.0 µM,97% (active)
same,growth inhibition,[12]; at 1.2 µM,-2%
same,growth inhibition,[12]; at 3.7 µM,-9%
same,growth inhibition,[12]; at 11.0 µM,35%
same,growth inhibition,[12]; at 33.0 µM,94% (active)
same,growth inhibition,[12]; at 100.0 µM,98% (active)
same,growth inhibition,[13]; at 1.2 µM,-78%
same,growth inhibition,[13]; at 3.7 µM,-40%
same,growth inhibition,[13]; at 11.0 µM,58%
same,growth inhibition,[13]; at 33.0 µM,93% (active)
same,growth inhibition,[13]; at 100.0 µM,97% (active)
same,growth inhibition,[14]; at 1.2 µM,-35%
same,growth inhibition,[14]; at 3.7 µM,-28%
same,growth inhibition,[14]; at 11.0 µM,59%
same,growth inhibition,[14]; at 33.0 µM,93% (active)
same,growth inhibition,[14]; at 100.0 µM,96% (active)
same,growth inhibition,[15]; [17],16%
same,growth inhibition,[15]; [18],99% (active)
same,growth inhibition,[15]; at 50.0 µM,98.7% (active)
same,growth inhibition,[16]; at 1.2 µM,-30%
same,growth inhibition,[16]; at 3.7 µM,-20%
same,growth inhibition,[16]; at 11.0 µM,75% (active)
same,growth inhibition,[16]; at 33.0 µM,94% (active)
same,growth inhibition,[16]; at 100.0 µM,97% (active)
